This note sets out measurements from PubChem BioAssay (NCI).

Test systems include HCT-15 colon; HT29 colon; SNB-75 CNS; SNB-19 CNS; U251 CNS; PC-3 prostate; SK-MEL-5 melanoma; UACC-62 melanoma; LOX IMVI melanoma; SK-MEL-28 melanoma; SK-MEL-2 melanoma; EKVX NSCLC; SN12C renal; UO-31 renal; TK-10 renal; ACHN renal; CAKI-1 renal; CCRF-CEM leukemia; MOLT-4 leukemia.
Common to all, as to test: NCI-60 one-dose screen, 48 h (100 = growth as untreated, 0 = no growth, -100 = all killed)
Conditions in all cases: 10 µM unless noted

Structures are written as SMILES. This is part of a sample that, as a whole, favours compounds with a hit. Of some 83,000 tested, about 20% had one in any assay.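 Results are percent growth after 48 hours of single-concentration exposure. 100 means growth as in untreated cells, lower positive values show inhibition; negative values down to -100 show cell death.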 Unmarked numbers belong to inactive results. Activity calls are given as the source filed them. Rule for the calls: active = growth percent below 10; inactive = the rest.

Consider `CCCCCCOc1ccc(C(=N)N(CCCC)CCCC)c2ccccc12`, for which the growth in the test on HCT-15 colon was -82.1% (active); with HT29 colon, -83.2% (active); in the test with SNB-75 CNS, -98.9% (active); in the test with SNB-19 CNS, -88.9% (active); in the test with U251 CNS, -77.7% (active); in the test on PC-3 prostate, -84.2% (active). Also, the growth with SK-MEL-5 melanoma was -99.3% (active); in the test with UACC-62 melanoma it was -86% (active); in the test on LOX IMVI melanoma it was -92.6% (active); in the test on SK-MEL-28 melanoma, -94.3% (active); in the test on SK-MEL-2 melanoma it was -85.6% (active); in the test on EKVX NSCLC it was -75.4% (active). The growth was -86.5% (active) in the test on SN12C renal; -93.9% (active) in the test with UO-31 renal; -92.4% (active) in the test with TK-10 renal; -92% (active) in the test with ACHN renal; -83.7% (active) with CAKI-1 renal; -12.8% (active) in the test with CCRF-CEM leukemia. The growth in the test on MOLT-4 leukemia was -38.4% (active).

On to `[O-][n+]1ccccc1CCN(O)CCc1cccc[n+]1[O-]`, for which the growth in the test with HCT-15 colon is 99.3%; with HT29 colon, 98.5%; with SNB-75 CNS it was 85.4%; in the test on SNB-19 CNS it was 102%; with U251 CNS it was 105%; in the test on PC-3 prostate, 91.8%. Besides, the growth is 95.3% with SK-MEL-5 melanoma; 99% with UACC-62 melanoma; 97.9% with LOX IMVI melanoma; 116% in the test with SK-MEL-28 melanoma; 92.9% in the test with SK-MEL-2 melanoma; 99.4% with EKVX NSCLC. The growth is 105% with SN12C renal; 75.5% in the test with UO-31 renal; 104% in the test on TK-10 renal; 95.8% in the test with ACHN renal; 94.7% in the test on CAKI-1 renal; 99.5% with CCRF-CEM leukemia. Moreover, the growth in the test on MOLT-4 leukemia was 98%.

With `c1ccc(-c2nn(-c3ccccc3)[n+](-c3cccc4ccccc34)n2)cc1`, the growth was 103% in the test with HCT-15 colon; 12.1% with HT29 colon; 48.4% with SNB-75 CNS; 24.9% with SNB-19 CNS; 17.7% with U251 CNS; 6.61% (active) in the test on PC-3 prostate. Also, the growth in the test with SK-MEL-5 melanoma was -30.2% (active); in the test with UACC-62 melanoma, -2.14% (active); in the test with LOX IMVI melanoma it was 12.7%; in the test on SK-MEL-28 melanoma, 41.2%; in the test with SK-MEL-2 melanoma it was -11.3% (active); in the test with EKVX NSCLC, 11.8%. In addition, the growth in the test on SN12C renal is 32.7%; in the test with UO-31 renal, 69.1%; in the test with TK-10 renal, 40.4%; in the test on ACHN renal, 72.2%; in the test with CAKI-1 renal, 90.3%; in the test on CCRF-CEM leukemia, 18.7%. Moreover, in the test on MOLT-4 leukemia, the growth is 18.9%.

Regarding `Cc1cc(Nc2cccc(C(F)(F)F)c2)n2c(nc3ccccc32)c1C#N`, the growth in the test on HCT-15 colon was 12.2%; in the test on HT29 colon, 13.2%; with SNB-75 CNS it was 59.4%; in the test on SNB-19 CNS it was 40.7%; in the test on U251 CNS, 11.6%; in the test with PC-3 prostate, 21.8%. The growth in the test with SK-MEL-5 melanoma was 4.24% (active); in the test with UACC-62 melanoma, 37.9%; in the test on LOX IMVI melanoma, 59.6%; in the test on SK-MEL-28 melanoma, 54.8%; in the test on SK-MEL-2 melanoma, 28.7%; in the test with EKVX NSCLC it was 31.5%. Moreover, the growth is 25.4% with SN12C renal; 28.3% in the test on UO-31 renal; 58.3% in the test on TK-10 renal; 46.9% in the test on ACHN renal; 38.7% with CAKI-1 renal; 55.8% with CCRF-CEM leukemia. Further, the growth with MOLT-4 leukemia is 56.6%.

Turning to `CN(C)C(C(N)=O)c1ccc(Cl)cc1` (stereo not given), the growth was 108% in the test with HCT-15 colon; 104% with HT29 colon; 93.6% with SNB-75 CNS; 99.9% in the test on SNB-19 CNS; 93.4% in the test on U251 CNS; 95.1% with PC-3 prostate. The growth with SK-MEL-5 melanoma was 101%; in the test with UACC-62 melanoma, 90.8%; in the test on LOX IMVI melanoma, 95.7%; in the test with SK-MEL-28 melanoma it was 101%; in the test on SK-MEL-2 melanoma, 102%; in the test on EKVX NSCLC, 97.8%. The growth with SN12C renal was 103%; in the test on UO-31 renal, 94.2%; in the test with TK-10 renal it was 92.2%; in the test on ACHN renal, 95.2%; in the test with CAKI-1 renal it was 93.4%; with CCRF-CEM leukemia, 115%. Also, the growth in the test on MOLT-4 leukemia is 95.5%.

For `Cc1c(C(=O)NO)sc2ncnc(Nc3ccc(NC(=S)Nc4ccccc4)cc3)c12`, the growth with HCT-15 colon is 95.4%; in the test on HT29 colon, 103%; with SNB-75 CNS, 87.9%; in the test with SNB-19 CNS it was 96.5%; with U251 CNS it was 104%; in the test on PC-3 prostate, 106%. Besides, the growth with SK-MEL-5 melanoma is 101%; with UACC-62 melanoma, 95%; in the test with LOX IMVI melanoma, 93.8%; in the test with SK-MEL-28 melanoma, 105%; with SK-MEL-2 melanoma, 104%; in the test with EKVX NSCLC, 93.6%. Also, the growth in the test on SN12C renal is 101%; in the test on UO-31 renal it was 85.1%; in the test with TK-10 renal, 106%; in the test on ACHN renal, 105%; in the test with CAKI-1 renal, 96.6%; in the test with MOLT-4 leukemia, 111%.

Turning to `COC(=O)N[C@H]1CCc2cc(OC)c(OC)c(OC)c2-c2ccc(SC)c(=O)cc21`, the growth is 9.48% (active) with HCT-15 colon; 2.35% (active) with HT29 colon; 32.4% in the test on SNB-75 CNS; 31.1% with SNB-19 CNS; 12.8% with U251 CNS; 22.4% in the test with PC-3 prostate. The growth in the test with SK-MEL-5 melanoma was -42.9% (active); in the test with UACC-62 melanoma it was 34.9%; with LOX IMVI melanoma, 15.7%; in the test with SK-MEL-28 melanoma, 56.9%; with SK-MEL-2 melanoma it was 12.5%; in the test with EKVX NSCLC it was 32.2%. Further, the growth in the test with SN12C renal was 23.9%; in the test on UO-31 renal it was 44.5%; in the test on TK-10 renal, 47%; in the test with ACHN renal, 24.9%; in the test with CAKI-1 renal it was 17%; in the test on CCRF-CEM leukemia it was 15.6%. Moreover, the growth with MOLT-4 leukemia is 9.69% (active).

As to `COc1cc(CCNc2nc3cc(N)cc(N)c3nc2-c2ccccc2)cc(OC)c1`, the growth in the test on HCT-15 colon is 69.7%; in the test on HT29 colon, 5.3% (active); in the test on SNB-75 CNS, 39.9%; with SNB-19 CNS, 12.9%; with U251 CNS, -80.3% (active); in the test on PC-3 prostate, 4.03% (active). The growth in the test on SK-MEL-5 melanoma is -91.7% (active); in the test on UACC-62 melanoma, -22.3% (active); in the test with LOX IMVI melanoma it was -79.7% (active); with SK-MEL-28 melanoma, -12.2% (active); with SK-MEL-2 melanoma, -3.81% (active); with EKVX NSCLC it was 57.6%. For the same compound, the growth with SN12C renal was -77.7% (active); in the test with UO-31 renal, 39%; with TK-10 renal, 104%; in the test with ACHN renal, 52.3%; in the test with CAKI-1 renal it was 184%; with MOLT-4 leukemia, -66.5% (active).
